Reference: PubChem BioAssay (NCI)
About 83,000 compounds went through this panel and 20% of them were active in at least one assay; those are over-represented in the sample as a whole.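 Results are percent growth after 48 hours of single-concentration exposure. 100 means growth as in untreated cells, lower positive values show inhibition; negative values down to -100 show cell death.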 Activity calls are given as the source filed them. Rule for the calls: active = growth percent below 10; inactive = the rest.

Tested on: M14 melanoma
Test: NCI-60 one-dose screen, 48 h (100 = growth as untreated, 0 = no growth, -100 = all killed)
Settings: 10 µM unless noted

SMILES | growth
CC1CN(C2CCCCC2)C(=O)NC1=O (configuration not stated) | 99.3% (inactive)
O=C1C=CC(=O)N1c1ccccc1N1C(=O)C=CC1=O | 110% (inactive)
Cc1n(Cc2ccc3ccccc3c2)c2ccccc2[n+]1Cc1ccc2ccccc2c1 | -69% (active)
C[C@H]1O[C@@H](O[C@H]2[C@@H](O)C[C@H](O[C@H]3[C@@H](O)C[C@H](O[C@H]4CC[C@]5(C)C6C[C@@H](O)[C@]7(C)[C@@H](C8=CC(=O)OC8)CC[C@]7(O)C6CC[C@@H]5C4)O[C@@H]3C)O[C@@H]2C)C[C@H](O)[C@@H]1O (some centres not stated) | -81.6% (active)
O=C(CNc1ccc2c(c1)C(=O)c1ccccc1C2=O)Nc1ccc2c(c1)C(=O)c1ccccc1C2=O | -79.3% (active)
Cc1sc2nc(N3CCCCC3)[nH]c(=O)c2c1C | 98.8% (inactive)
NC(=NCCCCCCN=C(N)/N=C(\N)Nc1ccc(Cl)cc1)/N=C(\N)Nc1ccc(Cl)cc1 | 22.6% (inactive)
COc1cc(NC(=O)NCc2ccco2)ccc1-c1ccc(NC(=O)NCc2ccco2)cc1OC | 64.3% (inactive)
CSc1nc(Nc2ccc(S(=O)(=O)Nc3ccon3)cc2)c(C#N)c(-c2ccc(Cl)cc2)n1 | 88.1% (inactive)
COP(=O)(OC)C(c1ccc(O)cc1)(c1ccc(O)cc1)c1ccc(O)cc1 | 86% (inactive)
C=C1CCC2C(C)(COC(=O)CC)C(OC(=O)CC)CCC2(C)C1C/C=C1/C(=O)OCC1OC(=O)CC (configuration not stated) | -76.8% (active)
Cc1cnc2nc(-c3ccc(N(C)C)cc3)cn2c1 | 100% (inactive)
Cc1ccc2nc3c(n2c1)C(=O)C(=O)c1ccccc1-3 | -81.3% (active)
CC(C)=CCCC(C)c1ccc(C)c2c1OCN(CC1CCNCC1)C2 (configuration not stated) | -95.4% (active)
CCOc1cc(/C=C/C(=O)C(C(=O)/C=C/c2ccc(OC(=O)CNc3nc4ccccc4[nH]3)c(OCC)c2)C(=O)CNc2nc3ccccc3[nH]2)ccc1OC(=O)CNc1nc2ccccc2[nH]1 | -6.17% (active)
COc1ccc(C(=O)/C=C/c2cccc(Nc3ccnc4cc(Cl)ccc34)c2)cc1 | 23.2% (inactive)

Tested on: HCT-15 colon
Test: as above
Settings: 10 µM unless noted

SMILES | growth
COc1cc(C2CC(C3C(=O)N(C)C(=O)N(C)C3=O)=NN2C=O)cc(OC)c1OC (configuration not stated) | 102% (inactive)
C=C1CCC2C3(C)COC(c4ccccc4)OC3CCC2(C)C1C/C=C1/C(=O)OCC1OC(C)=O (configuration not stated) | 79.1% (inactive)
Clc1ccc(C2=NN(c3ccc(Cl)cc3)C(c3cccc(Nc4ccnc5cc(Cl)ccc45)c3)C2)cc1 (configuration not stated) | 85.2% (inactive)
CC(=O)N1N=C(c2ccc(Nc3nc(NCCO)nc(NCCO)n3)cc2)CC1c1ccc(Cl)cc1 (configuration not stated) | 94.5% (inactive)
O=C(c1ccccc1)c1ccc(Oc2ccc([N+](=O)[O-])cc2[N+](=O)[O-])cc1 | 2.7% (active)
O=C(C(=O)N1CCOCC1)c1cn(CCCn2cc(C(=O)C(=O)N3CCOCC3)c3ccccc32)c2ccccc12 | 104% (inactive)
CC(C)CC1NC(=O)C(CCCN)NC(=O)C(C(C)C)NC(=O)C2CCCN2C(=O)C(Cc2ccccc2)NC(=O)C(CC(C)C)NC(=O)C(CCCN)NC(=O)C(C(C)C)NC(=O)C2CCCN2C(=O)C(Cc2ccccc2)NC1=O (configuration not stated) | 7.83% (active)
Cc1csc(C#Cc2cncc(O)c2)n1 | 112% (inactive)
COc1cc(/C=C/C(=O)C(C(=O)/C=C/c2ccc(OC(=O)CCNC34CC5CC(CC(C5)C3)C4)c(OC)c2)C(=O)CCNC23CC4CC(CC(C4)C2)C3)ccc1OC(=O)CCNC12CC3CC(CC(C3)C1)C2 (configuration not stated) | -18.2% (active)
C/C=C(/C(=C/C)c1ccc(O)cc1)c1ccc(O)cc1 | 31.7% (inactive)
COc1cc(/C=C/C(=O)CC(=O)/C=C/c2ccc(OC(=O)CCNC34CC5CC(CC(C5)C3)C4)c(OC)c2)ccc1OC(=O)CCNC12CC3CC(CC(C3)C1)C2 | 46.9% (inactive)
Oc1c(Cl)cc(Cl)c(Cl)c1Cc1c(O)c(Cl)cc(Cl)c1Cl | 11.5% (inactive)
COc1cc(C2CC(c3ccc(C)cc3)=NN2C=O)ccc1OCCN(C)C (configuration not stated) | 76% (inactive)
NS(=O)(=O)c1cc(C2(O)NC(=O)c3ccccc32)ccc1Cl (configuration not stated) | 104% (inactive)
CCn1cnc(C[C@H](NC(=O)[C@H](CCCCNC(=O)Nc2cc(C(F)(F)F)cc(C(F)(F)F)c2)NC(=O)Nc2cc(C(F)(F)F)cc(C(F)(F)F)c2)C(=O)OC)c1 | 48.1% [100 µM] (inactive)
CS(=O)(=O)N1CCN(Cc2cc3nc(-c4cccc5[nH]ncc45)nc(N4CCOCC4)c3s2)CC1 (tested in a mixture with another compound) | 14.2% (inactive)
